Records with an inconclusive call do not appear. Where a call stands in place of a potency, no number is given. Calls of active or inactive are those of the source. The call rests on the fitted dose curve; in most records, active means well fitted curve in the direction sought with a large enough effect; inconclusive means small, poorly fitted or top-dose-only effect, or another doubt; inactive means no such curve, though single readings can be large; an effect the other way counts as inactive or inconclusive.
Assay: qHTS assay to identify small molecule inhibitors of chordoma cells - UCH-2 (AID 1259356); further: potency means the concentration at half of the fitted maximal effect
Conditions: UCH-2 chordoma viability, CellTiter-Glo ATP luminescence, 48 h; series mostly up to 46.1 µM

Q: With `Cc1cc(C)cc(C(=O)OC2C[C@H]3CC[C@@H](C2)N3C)c1` (some centres not stated) as the compound, how does the Potency read?
A: Its Potency is “inactive”.

Q: For `CCC1(c2ccccc2)C(=O)NC(=O)NC1=O`, which Potency is on record?
A: The Potency was “inactive”.

Q: For `CNC(C)C(O)c1ccc(O)cc1` (configuration not stated), which Potency is on record?
A: The Potency was “inactive”.

Q: Which Potency does the source give for `CC1CCC(C(C)C)C(OC(=O)c2ccccc2N)C1` (configuration not stated) here?
A: The Potency was “inactive”.

Q: For `O=[N+]([O-])c1ccccc1`, which Potency is on record?
A: Its Potency is “inactive”.

Q: Which Potency does the source give for `CN1[C@H]2CC[C@@H]1[C@@H](C(=O)O)[C@@H](OC(=O)c1ccccc1)C2` here?
A: Its Potency is “inactive”.

Q: For `O=[N+]([O-])C(Br)(CO)CO`, which Potency is on record?
A: Its Potency is “inactive”.

Q: Which Potency does the source give for `O=C(O)C(Cl)(Cl)Cl` here?
A: Its Potency is “inactive”.

Q: For `O=C1CCO1`, which Potency is on record?
A: Its Potency is “inactive”.

Q: With `C=CCN=C=S` as the compound, how does the Potency read?
A: Its Potency is “inactive”.

Q: Which Potency does the source give for `O=C(C[C@@H]1NCCC[C@H]1O)Cn1cnc2cc(Br)c(Cl)cc2c1=O` here?
A: The Potency was “inactive”.

Q: With `C[C@]12CCC(=O)C=C1C=C[C@@H]1[C@@H]2CC[C@@]2(C)[C@H]1CC[C@@]2(O)CCC(=O)O` as the compound, how does the Potency read?
A: The Potency was “inactive”.

Q: For `C=C[C@H]1CN2CC[C@H]1C[C@@H]2[C@@H](O)c1ccnc2ccccc12`, which Potency is on record?
A: The Potency was “inactive”.

Q: Which Potency does the source give for `CCC1(c2ccccc2)C(=O)NC(=O)N(C(=O)c2ccccc2)C1=O` (configuration not stated) here?
A: The Potency was “inactive”.

Q: With `O=CC=O` as the compound, how does the Potency read?
A: The Potency was “inactive”.

Q: For `CCC(=O)O[C@@](Cc1ccccc1)(c1ccccc1)[C@@H](C)CN(C)C`, which Potency is on record?
A: Its Potency is “inactive”.

Q: For `[Cl-].[Cl-].[Hg+2]`, which Potency is on record?
A: The Potency was “inactive”.

Q: With `CC(=O)O[C@H]1CC[C@@]2(C)C(=CC[C@@H]3[C@@H]2CC[C@]2(C)C(=O)CC[C@@H]32)C1` as the compound, how does the Potency read?
A: The Potency was “inactive”.

Q: With `O=C1C=C2C=C[C@@H]3C[C@@]2(O1)[C@H]1CCCCN31` as the compound, how does the Potency read?
A: Its Potency is “inactive”.

Q: With `ClC=C(Cl)Cl` as the compound, how does the Potency read?
A: Its Potency is “inactive”.

Q: With `C[C@H]1CC[C@@H]2[C@@H](C)[C@H]3[C@H](C[C@H]4[C@@H]5CC=C6CC(O[C@@H]7O[C@H](CO)[C@H](O)[C@H](O[C@@H]8O[C@H](CO)[C@@H](O)[C@H](O)[C@H]8O)[C@H]7O[C@H]7O[C@@H](C)[C@H](O)[C@@H](O)[C@H]7O)CC[C@]6(C)[C@H]5CC[C@]34C)N2C1` (some centres not stated) as the compound, how does the Potency read?
A: Its Potency is “inactive”.

Q: For `CCCCNCC(O)c1ccc(O)cc1` (configuration not stated), which Potency is on record?
A: Its Potency is “inactive”.

Q: With `C[C@H]1CC[C@]2(NC1)O[C@H]1C[C@H]3[C@@H]4CC[C@H]5C[C@@H](O[C@@H]6O[C@H](CO)[C@H](O[C@@H]7O[C@H](CO)[C@@H](O)[C@H](O[C@@H]8OC[C@@H](O)[C@H](O)[C@H]8O)[C@H]7O[C@@H]7O[C@H](CO)[C@@H](O)[C@H](O)[C@H]7O)[C@H](O)[C@H]6O)CC[C@]5(C)[C@H]4CC[C@]3(C)[C@H]1[C@@H]2C` as the compound, how does the Potency read?
A: The Potency was 2060 nM (active).

Q: For `S=C(S)N1CCNCC1`, which Potency is on record?
A: Its Potency is “inactive”.

Q: Which Potency does the source give for `CC(=O)Oc1ccc2c3c1O[C@H]1[C@@H](OC(C)=O)C=C[C@H]4[C@@H](C2)N(C)CC[C@@]341` here?
A: The Potency was “inactive”.

Q: Which Potency does the source give for `C/C(=C\c1csc(C)n1)[C@@H]1C[C@@H]2O[C@]2(C)CCC[C@H](C)[C@H](O)[C@@H](C)C(=O)C(C)(C)[C@@H](O)CC(=O)O1` here?
A: The Potency was “inactive”.

Q: Which Potency does the source give for `CC(=O)O[C@H]1C[C@H](O[C@H]2[C@@H](O)C[C@H](O[C@H]3[C@@H](O)C[C@H](OC4CC[C@@]5(C)[C@H](CC[C@@H]6[C@@H]5CC[C@]5(C)[C@@H](C7=CC(=O)OC7)CC[C@]65O)C4)O[C@@H]3C)O[C@@H]2C)O[C@H](C)[C@H]1O[C@@H]1O[C@H](CO)[C@@H](O)[C@H](O)[C@H]1O` (some centres not stated) here?
A: Its Potency is 259 nM (active).

Q: With `C[C@]12CCC(=O)C[C@@H]1CC[C@@H]1[C@@H]2CC[C@]2(C)[C@@H](O)CC[C@@H]12` as the compound, how does the Potency read?
A: Its Potency is “inactive”.

Q: With `CCC1(c2ccccc2)C(=O)NC(=O)N(C)C1=O` (configuration not stated) as the compound, how does the Potency read?
A: Its Potency is “inactive”.

Q: Which Potency does the source give for `COC(=O)[C@@H]1[C@H]2CC[C@@H](C[C@H]1OC(=O)c1ccccc1)N2C` here?
A: Its Potency is “inactive”.

Q: Which Potency does the source give for `CC[C@H](C)[C@H]1O[C@]2(C=C[C@@H]1C)C[C@@H]1C[C@@H](C/C=C(\C)[C@@H](O[C@H]3C[C@H](OC)[C@@H](O[C@H]4C[C@H](OC)[C@@H](O)[C@H](C)O4)[C@H](C)O3)[C@@H](C)/C=C/C=C3\CO[C@@H]4[C@H](O)C(C)=C[C@@H](C(=O)O1)[C@]34O)O2` here?
A: The Potency was “inactive”.

Q: For `CCOc1ccc2c3c1O[C@H]1[C@@H](O)C=C[C@H]4[C@@H](C2)N(C)CC[C@@]341`, which Potency is on record?
A: The Potency was “inactive”.

Q: With `c1ccc(C2(N3CCCC3)CCCCC2)cc1` as the compound, how does the Potency read?
A: Its Potency is “inactive”.

Assay: P-glycoprotein substrates identified in KB-3-1 adenocarcinoma cell line, qHTS therapeutic library screen (AID 1346986); further: nearly all actives have a fitted effect of over 60% in size
Conditions: KB-3-1 parental cells viability, CellTiter-Glo, 72 h; series mostly up to 44.5 µM
Summary of the method: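 72 h cell-killing screen, 500 cells/well, CellTiter-Glo luminescence. Paired lines KB-3-1/KB-8-5-11; P-gp dependence checked by tariquidar co-treatment and HEK-293 MDR-19 versus empty-vector cells.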

Q: Which Potency does the source give for `CC(N)Cc1c[nH]c2ccccc12` (configuration not stated) here?
A: Its Potency is “inactive”.

Q: Which Potency does the source give for `CC1=CC2/C=C(\C)CCC(O)C3OC(C)(C)OC3CC(=O)OC23C(=O)NC(CC(C)C)C3C1C` (configuration not stated) here?
A: Its Potency is “inactive”.

Q: Which Potency does the source give for `COCC1OC(=O)c2coc3c2C1(C)C1=C(C3=O)C2CCC(=O)C2(C)CC1O` (configuration not stated) here?
A: The Potency was “inactive”.

Q: For `COc1cc(CCNCc2ccccc2O)c(OC)cc1C#N`, which Potency is on record?
A: Its Potency is “inactive”.
